Test results taken from PubChem BioAssay.
Records with an inconclusive call do not appear. Active and inactive are the calls of the source.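 Rule for the calls, unless noted: active = viability at or under a set limit in both replicates, limit being median viability minus 3 SD (cut at about 48% in these data, passing the limit was not always enough); inconclusive = at or under the limit in just one replicate; inactive = at or above the limit in both replicates.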

Legend:
[1] = Her2 expression decrease, cell viability multiplex – SKBR3 breast tumor cells, AlphaScreen, ATP viability, primary screen (AID 461;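 active = Her2 level under about 52% in both replicate screens, with viability over 70% of control, limit read from the data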;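 for Her2 level: lower value means less Her2 protein in the cells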;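 for viability: percent of carrier control wells set as 100% viability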); conditions: SKBR3 Her2 protein level, 18-24 h, measured here: SKBR3 viability, ATP luminescence, at 10 µM
[2] = biological target: Receptor tyrosine-protein kinase erbB-2 (Homo sapiens) (UniProt P04626); assay: as above; conditions: 18-24 h, at 10 µM, stronger effect = lower value
[3] = reduced viability of SK-BR-3 breast cancer cells – cell-based, 24 h, human, pilot screen (AID 572;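 active = viability at or below 10% of carrier control in both of two separate runs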;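 note: compound exposure lasted between 18 and 24 h rather than exactly 24 h; 100% = carrier-treated control wells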); conditions: SK-BR-3 viability, CellTiter-Glo luminescence, at 10 µM, stronger effect = lower value
[4] = HUVEC growth inhibition – cell-based, human, primary screen (AID 575;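 active = viability at or below 30% in both replicate assays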;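 note: 100% = median of untreated cell wells with 0.1% DMSO on each plate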); conditions: HUVEC proliferation, CellTiter-Glo luminescence, 72 h; at 10 µM; stronger effect = lower value
[5] = H69AR cell proliferation blockers – human, duplicate replicates, primary screen (AID 580); conditions: H69AR lung tumor cells viability, ATP luminescence, 72 h; at 10 µM; stronger effect = lower value;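 note: 100% = mean luminescence of untreated wells and 0% = no signal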
[6] = MRP1 drug-resistance reversers in H69AR cells – cell-based, doxorubicin co-treatment, pilot screen (AID 601;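 active = viability loss from added drug above about 55%, and viability with drug at most 40%, in both replicates, limit read from the data, passing the limit was not always enough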); conditions: CellTiter-Glo, 72 h, at 10 µM; for differential viability (reversal): stronger effect = higher value
[7] = yeast transport mutant growth inhibition pilot in 384-well plates, post-Golgi transport modulator project (AID 636; in the data active = inhibition above about 31%); conditions: absorbance 615 nm, about 18 h, stronger effect = higher value
[8] = growth suppression of yeast trafficking mutant, preliminary HTS, modulators of trafficking downstream of Golgi apparatus project, 1536-format plate, OD 615 nm (AID 637; in the data active = inhibition above about 30%); conditions: yeast transport mutant growth, absorbance 615 nm, 18 h; stronger effect = higher value
[9] = S. cerevisiae growth inhibition in permissive medium (OD615), pilot counter-assay for S. cerevisiae lifespan shortening project, permissive growth control (AID 705;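 active = growth inhibition above 25% in both replicates, a cutoff set 3 SD above the mean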); conditions: OD615, 24 h, at 10 µM, stronger effect = higher value
[10] = S. cerevisiae growth inhibition in restrictive medium, OD615, pilot screen, restrictive growth control, yeast lifespan reduction project (AID 706;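 active = growth inhibition above a set limit, 3 SD over mean compound inhibition, in both replicates, cut at about 43% in these data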;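 note: modified DeaD lifespan yeast strain shifted to restrictive glucose medium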); conditions: OD615, 48 h, at 10 µM, stronger effect = higher value
[11] = doxorubicin toxicity protection in MRP-1 cells – H69AR cells, CellTiter-Glo, duplicate, MRP-1 activator project, pilot screen (AID 807;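 active = viability increase at or above a cutoff of the median across tested compounds plus 3 SD, cut at about 8.5% in these data, passing the limit was not always enough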;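 note: compound pretreatment 18-22 h then 72 h combined with doxorubicin; 0% = doxorubicin alone and 100% = vehicle without doxorubicin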); conditions: H69AR viability with doxorubicin, CellTiter-Glo luminescence; at 10 µM; stronger effect = higher value
[12] = viability of HCT116 without oncogenic beta-catenin – human colon tumor cells, pilot screen (AID 823;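 active = cell viability at or below a set limit in both duplicate runs, the limit being the all-compound median minus 4 SD, cut at about 23% in these data, passing the limit was not always enough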;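 note: 0% = wells killed by 20 µM Hyamine and 100% = untreated DMSO cell wells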); conditions: HCT116 beta-catenin knockout viability, CellTiter-Glo, 60 h; at 10 µM; stronger effect = lower value
[13] = viability of PTEN-null HCT116 cells – cell-based, HCT116 clonal line, CellTiter-Glo, pilot screen (AID 824;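 active = viability at or below 27.92% in each of two runs, the all-compound median minus 4 SD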;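 note: 0% = 20 µM Hyamine control and 100% = vehicle cell control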); conditions: HCT116 PTEN-deleted viability, 60 h, at 10 µM, stronger effect = lower value
[14] = RAM pathway blockade in budding yeast – dse1pr::URA3 reporter, 5-FOA selection, pilot screen (AID 869;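 active = inhibition over a set limit, the all-compound mean plus 3 SD, in both replicate runs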;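 note: 0% = DMSO wells with no growth and 100% = 10 µM 1-NA-PP1 with full growth; RAM network block rescues cells from 5-FOA so hits raise OD615 growth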); conditions: S. cerevisiae dse1pr::URA3 5-FOA growth, OD615, 2 d; at 10 µM; stronger effect = higher value; strain carries analog-sensitive mutant Cbk1 kinase
[15] = RAM signaling pathway blockade in yeast – S. cerevisiae, Pdr1DBD-CYC8 efflux-inhibited sensitized strain, primary screen (AID 1298;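 active = RAM network inhibition above 8.4% in each of two replicates, 3 SD over the compound average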;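 note: 0% = DMSO untreated cells without growth and 100% = 10 µM 1-NA-PP1 full growth; higher means more yeast growth rescued from 5-FOA killing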); conditions: S. cerevisiae cbk1-as DSE1-URA3 strain, 5-FOA growth OD615, 2 d; at 50 µM; stronger effect = higher value
[16] = H69AR cells + 2 uM doxorubicin, measured here: viability with 2 uM doxorubicin, stronger effect = lower value
[17] = H69AR cells, compound alone cytotoxicity

Receptor tyrosine-protein kinase erbB-2 (Homo sapiens), sequence (P04626 whole entry, looked up): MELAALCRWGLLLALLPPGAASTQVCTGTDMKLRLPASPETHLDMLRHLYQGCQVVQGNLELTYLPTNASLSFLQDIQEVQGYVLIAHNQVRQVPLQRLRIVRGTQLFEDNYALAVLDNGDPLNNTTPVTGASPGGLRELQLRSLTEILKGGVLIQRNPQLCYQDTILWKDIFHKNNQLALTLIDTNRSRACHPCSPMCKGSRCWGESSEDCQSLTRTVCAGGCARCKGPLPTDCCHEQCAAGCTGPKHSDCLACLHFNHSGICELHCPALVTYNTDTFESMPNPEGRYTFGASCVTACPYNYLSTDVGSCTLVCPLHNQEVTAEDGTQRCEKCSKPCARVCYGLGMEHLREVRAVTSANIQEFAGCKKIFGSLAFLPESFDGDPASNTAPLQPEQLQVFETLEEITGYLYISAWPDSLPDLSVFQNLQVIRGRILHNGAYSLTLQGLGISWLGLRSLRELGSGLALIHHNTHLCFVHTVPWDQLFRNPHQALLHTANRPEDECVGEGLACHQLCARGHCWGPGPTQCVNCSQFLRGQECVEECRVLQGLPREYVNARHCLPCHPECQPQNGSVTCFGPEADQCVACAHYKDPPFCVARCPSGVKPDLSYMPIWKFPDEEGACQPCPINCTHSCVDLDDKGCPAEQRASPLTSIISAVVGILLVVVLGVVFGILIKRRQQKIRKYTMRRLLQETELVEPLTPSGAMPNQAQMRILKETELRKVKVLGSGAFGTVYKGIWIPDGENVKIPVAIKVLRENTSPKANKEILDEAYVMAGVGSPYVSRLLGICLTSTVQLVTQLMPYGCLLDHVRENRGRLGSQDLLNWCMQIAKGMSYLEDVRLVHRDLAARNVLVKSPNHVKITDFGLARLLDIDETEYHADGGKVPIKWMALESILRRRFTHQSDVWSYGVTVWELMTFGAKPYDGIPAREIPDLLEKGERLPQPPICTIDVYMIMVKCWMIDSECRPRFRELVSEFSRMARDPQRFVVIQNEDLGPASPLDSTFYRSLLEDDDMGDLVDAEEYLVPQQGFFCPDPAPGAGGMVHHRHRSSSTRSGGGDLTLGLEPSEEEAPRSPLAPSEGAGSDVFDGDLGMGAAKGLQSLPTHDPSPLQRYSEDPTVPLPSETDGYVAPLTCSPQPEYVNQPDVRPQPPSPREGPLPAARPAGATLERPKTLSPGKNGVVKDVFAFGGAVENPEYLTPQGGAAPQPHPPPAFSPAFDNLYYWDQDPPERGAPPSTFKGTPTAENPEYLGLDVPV

SMILES | viability [1] [%] | Her2 level [2] | viability [3] | viability [4] | viability [5] | differential viability (reversal) ([6]; H69AR cells + 2 uM doxorubicin) | viability [6, 16] [%] | viability [6, 17] [%] | inhibition [7] | inhibition [8] | growth inhibition [9] | growth inhibition [10] | viability increase [11] | viability [12] | viability [13] | inhibition [14] | RAM network inhibition [15]
COc1cccc(-n2c(SCC(=O)N3CCCC3)nc3c([nH]c4ccccc43)c2=O)c1 | 83 | 80.5% (inactive) | 83% (inactive) | 74.5% (inactive) | 76.1% (inactive) | -1.79% (inactive) | 77.9 | 76.1 | -5.2% (inactive) | -1.83% (inactive) | -8.48% (inactive) | -21.2% (inactive) | -6.23% (inactive) | 90.3% (inactive) | 85.7% (inactive) | 1.42% (inactive) | 7.87% (inactive)
Cc1ccccc1NC(=O)C1CCCN(S(=O)(=O)c2cnc[nH]2)C1 (configuration not stated) | 85.5 | 108% (inactive) | 85.5% (inactive) | 95.8% (inactive) | 92.6% (inactive) | 1.39% (inactive) | 91.2 | 92.6 | -3.87% (inactive) | 3.33% (inactive) | -1.35% (inactive) | 0.61% (inactive) | -2.13% (inactive) | 102% (inactive) | 101% (inactive) | 2.71% (inactive) | 2.9% (inactive)
COC(=O)CSc1nc2nc(C)cc(C)n2n1 | 99 | 96.5% (inactive) | 99% (inactive) | 88.8% (inactive) | 99.7% (inactive) | 5.46% (inactive) | 94.3 | 99.7 | -3.73% (inactive) | 3.17% (inactive) | -2.5% (inactive) | 1.47% (inactive) | -0.51% (inactive) | 97.7% (inactive) | 91.2% (inactive) | 2.01% (inactive) | 2.93% (inactive)
COc1ccc(CNC(=O)c2nnn(Cc3ccc(OC)cc3)c2N)cc1 | 89.5 | 101% (inactive) | 89.5% (inactive) | 77.5% (inactive) | 86.5% (inactive) | -1.82% (inactive) | 88.3 | 86.5 | -2.69% (inactive) | 3.17% (inactive) | -3.35% (inactive) | -1.51% (inactive) | -3.08% (inactive) | 91% (inactive) | 85.4% (inactive) | 1.69% (inactive) | 2.66% (inactive)
CCCC(=O)NCCc1cc2c(C)ccc(C)c2[nH]c1=O | 106 | 93% (inactive) | 106% (inactive) | 110% (inactive) | 98.8% (inactive) | 12.1% (inactive) | 86.7 | 98.8 | -5.6% (inactive) | 9.33% (inactive) | -4.56% (inactive) | -10.1% (inactive) | -0.5% (inactive) | 111% (inactive) | 103% (inactive) | 0.625% (inactive) | 0.95% (inactive)
COc1cc(C2NC(=O)NC(C)=C2C(=O)OCC2CCCO2)ccc1O (configuration not stated) | 90.5 | 86.5% (inactive) | 90.5% (inactive) | 94.4% (inactive) | 103% (inactive) | 5.47% (inactive) | 97.4 | 103 | -6.08% (inactive) | -2.13% (inactive) | -7.94% (inactive) | -14.9% (inactive) | -1.14% (inactive) | 91.1% (inactive) | 88.3% (inactive) | 1.59% (inactive) | 1.93% (inactive)
